# Assay results published in PubChem BioAssay AID1159580 (chemical genetic matrix, 2015).
# Several values for one entry are separate records, joined by “and”; a condition that tells them apart may be missing. Equal values may be shown once. Out of some 5,500 compounds screened, about 2,000 (36%) were called active. Another 18% or so got no clear call; they are omitted. The list shows a part of the results. A number with no mark means an inactive call. Rule as the data show it: active = normalized growth mostly below about 0.91 (no sharp cut-off); inconclusive = no clear call, values can overlap the other calls; inactive = mostly above about 0.92.
# Assay: chemical genetic growth profiling, strain panel (AID 1159580);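 also: tested at 20 µM; growth read once vehicle control cultures reached saturation at 30 °C; 1 = growth at the plate median or of vehicle wells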
# Details: S. cerevisiae deletion strains, growth OD
smiles,measurement,setting,value
C#C[C@]1(O)CCC2C3CCc4cc(O)ccc4C3CC[C@@]21C (some centres not stated),normalized growth,"locus YAL013W, strain DEP1, stronger effect = lower value",1
same,normalized growth,"locus YAL021C, strain ccr4, stronger effect = lower value",1.06
same,normalized growth,"locus YAL026C, strain drs2, stronger effect = lower value",0.951
same,normalized growth,"locus YAL030W, strain snc1, stronger effect = lower value",1.02
same,normalized growth,"locus YBL061C, strain skt5, stronger effect = lower value",0.998
same,normalized growth,"locus YBR009C, strain hhf1, stronger effect = lower value",0.894 (active)
same,normalized growth,"locus YBR021W, strain FUR4, stronger effect = lower value",0.94
same,normalized growth,"locus YBR023C, strain chs3, stronger effect = lower value",0.996
same,normalized growth,"locus YBR171W, strain sec66, stronger effect = lower value",1.02
same,normalized growth,"locus YBR229C, strain ROT2, stronger effect = lower value",1.02
same,normalized growth,"locus YBR231C, strain swc5, stronger effect = lower value",1
same,normalized growth,"locus YBR279W, strain paf1, stronger effect = lower value",1
same,normalized growth,"locus YCL011C, strain gbp2, stronger effect = lower value",1.01
same,normalized growth,"locus YCL016C, strain dcc1, stronger effect = lower value",0.988
same,normalized growth,"locus YCL029C, strain bik1, stronger effect = lower value",0.942
same,normalized growth,"locus YCL061C, strain MRC1, stronger effect = lower value",0.968
same,normalized growth,"locus YCL069W, strain vba3, stronger effect = lower value",1.02
same,normalized growth,"locus YCR088W, strain abp1, stronger effect = lower value",1.02
same,normalized growth,"locus YDL005C, strain med2, stronger effect = lower value",1.04
same,normalized growth,"locus YDL035C, strain GPR1, stronger effect = lower value",0.853 (active)
same,normalized growth,"locus YDL040C, strain nat1, stronger effect = lower value",1.03
same,normalized growth,"locus YDL074C, strain BRE1, stronger effect = lower value",0.833
same,normalized growth,"locus YDL101C, strain DUN1, stronger effect = lower value",0.989
same,normalized growth,"locus YDL185W, strain tfp1, stronger effect = lower value",1.02
same,normalized growth,"locus YDL192W, strain arf1, stronger effect = lower value",1.01
same,normalized growth,"locus YDR001C, strain nth1, stronger effect = lower value",1.04
same,normalized growth,"locus YDR069C, strain doa4, stronger effect = lower value",0.991
same,normalized growth,"locus YDR101C, strain arx1, stronger effect = lower value",0.956
same,normalized growth,"locus YDR137W, strain rgp1, stronger effect = lower value",0.738 (active)
same,normalized growth,"locus YDR159W, strain sac3, stronger effect = lower value",0.908
same,normalized growth,"locus YDR162C, strain NBP2, stronger effect = lower value",0.843
same,normalized growth,"locus YDR195W, strain ref2",1.25 [resistant] (active)
same,normalized growth,"locus YDR297W, strain sur2, stronger effect = lower value",1.01
same,normalized growth,"locus YDR318W, strain mcm21, stronger effect = lower value",0.945
same,normalized growth,"locus YDR334W, strain swr1, stronger effect = lower value",1.05
same,normalized growth,"locus YDR335W, strain msn5, stronger effect = lower value",0.959
same,normalized growth,"locus YDR388W, stronger effect = lower value",1.02
same,normalized growth,"locus YDR392W, strain spt3, stronger effect = lower value",0.617 (active)
same,normalized growth,"locus YDR502C, strain sam2, stronger effect = lower value",0.93
same,normalized growth,"locus YEL003W, strain gim4, stronger effect = lower value",0.938
same,normalized growth,"locus YEL037C, strain rad23, stronger effect = lower value",1.02
same,normalized growth,"locus YEL061C, strain CIN8 (second series), stronger effect = lower value",1.03
same,normalized growth,"locus YEL061C, strain CIN8, stronger effect = lower value",1.04
same,normalized growth,"locus YER015W, strain faa2, stronger effect = lower value",1.01
same,normalized growth,"locus YER016W, strain bim1, stronger effect = lower value",0.934
same,normalized growth,"locus YER110C, stronger effect = lower value",1.03
same,normalized growth,"locus YER111C, strain swi4, stronger effect = lower value",1.06
same,normalized growth,"locus YER155C, strain BEM2 (second series), stronger effect = lower value",1.07
same,normalized growth,"locus YER155C, strain BEM2, stronger effect = lower value",1.06
same,normalized growth,"locus YER167W, strain BCK2, stronger effect = lower value",1
same,normalized growth,"locus YFR010W, strain ubp6, stronger effect = lower value",1.01
same,normalized growth,"locus YGL078C, strain dbp3, stronger effect = lower value",0.904 (active)
same,normalized growth,"locus YGL086W, strain mad1, stronger effect = lower value",0.951
same,normalized growth,"locus YGL167C, strain pmr1, stronger effect = lower value",1.02
same,normalized growth,"locus YGL173C, strain kem1, stronger effect = lower value",0.904
same,normalized growth,"locus YGL227W, strain vid30, stronger effect = lower value",1.05
same,normalized growth,"locus YGL240W, strain doc1, stronger effect = lower value",0.918
same,normalized growth,"locus YGL248W, strain PDE1, stronger effect = lower value",0.952
same,normalized growth,"locus YGL253W, strain hxk2, stronger effect = lower value",0.963
same,normalized growth,"locus YGR078C, strain PAC10, stronger effect = lower value",0.877
same,normalized growth,"locus YGR135W, strain pre9, stronger effect = lower value",0.949
same,normalized growth,"locus YGR252W, strain gcn5, stronger effect = lower value",0.653 (active)
same,normalized growth,"locus YHR013C, strain ard1, stronger effect = lower value",1.17 [resistant] (active)
same,normalized growth,"locus YHR027C, strain rpn1, stronger effect = lower value",0.981
same,normalized growth,"locus YHR030C, strain SLT2, stronger effect = lower value",1.02 and 0.96
same,normalized growth,"locus YHR079C, strain IRE1 (second series), stronger effect = lower value",0.979
same,normalized growth,"locus YHR079C, strain IRE1, stronger effect = lower value",0.968
same,normalized growth,"locus YHR094C, strain hxt1, stronger effect = lower value",1.03
same,normalized growth,"locus YHR129C, strain ARP1, stronger effect = lower value",0.993
same,normalized growth,"locus YHR142W, strain chs7, stronger effect = lower value",0.946
same,normalized growth,"locus YHR200W, strain rpn10, stronger effect = lower value",1.01
same,normalized growth,"locus YIL066C, strain RNR3, stronger effect = lower value",0.913
same,normalized growth,"locus YIL073C, strain SPO22, stronger effect = lower value",1.01
same,normalized growth,"locus YIL125W, strain kgd1, stronger effect = lower value",1
same,normalized growth,"locus YIR030C, strain dcg1, stronger effect = lower value",0.999
same,normalized growth,"locus YJL092W, strain hpr5, stronger effect = lower value",1.02
same,normalized growth,"locus YJL095W, strain BCK1 (second series), stronger effect = lower value",1
same,normalized growth,"locus YJL095W, strain BCK1, stronger effect = lower value",0.861 and 1
same,normalized growth,"locus YJL115W, strain asf1, stronger effect = lower value",1.05
same,normalized growth,"locus YJL129C, strain trk1, stronger effect = lower value",0.946
same,normalized growth,"locus YJL134W, strain LCB3, stronger effect = lower value",1.03
same,normalized growth,"locus YJL154C, strain vps35, stronger effect = lower value",1.05
same,normalized growth,"locus YJL164C, strain tpk1, stronger effect = lower value",0.952
same,normalized growth,"locus YJL166W, strain qcr8, stronger effect = lower value",0.973
same,normalized growth,"locus YJL168C, strain set2, stronger effect = lower value",1.02
same,normalized growth,"locus YJL187C, strain SWE1 (second series), stronger effect = lower value",0.931
same,normalized growth,"locus YJL187C, strain SWE1, stronger effect = lower value",1.02
